Data on seven compounds can be found in PubChem BioAssay (Tox21).

Results filed as inconclusive are left out. The source made the active and inactive calls. Unless noted, calls follow the shape of the full dose curve.

A short description of experiment [1]: Nuclear factor erythroid 2-related factor 2/antioxidant responsive element (Nrf2/ARE) small molecule agonists: luciferase reporter gene qHTS assay in human keratinocytes (AID 1919969; also: nearly all actives have a fitted effect of over 35% in size). (In general: In a reporter assay the amount or activity of a reporter protein is the signal.)
In experiment [2] the target is Gonadotropin-releasing hormone receptor (Homo sapiens) (UniProt P30968). The experiment in a line: Human gonadotropin-releasing hormone receptor (GnRHR) small molecule agonists, calcium flux assay in GnRHR-HEK293 cells (AID 1920063). Also: nearly all actives have a fitted effect of over 35% in size. The procedure, abridged: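 HEK293 cells stably expressing human GnRHR were plated 18 h at 37 °C, loaded with calcium dye 1 h at 37 °C, then given compound in agonist mode; fluorescence (Ex/Em 480/540) read kinetically for 3 min at 1 s intervals.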
(In general: Calcium assays in cells follow changes in intracellular calcium, usually with a dye or a luminescent sensor.)

In experiment [3] the target is KiSS-1 receptor (Homo sapiens) (UniProt Q969F8). Put plainly: Human kisspeptin (KISS1R) small molecule agonists, calcium flux assay in KISS1R-HEK293 cells (AID 1920064; active = well fitted activation curve with a large enough effect in the repeat runs). Summed up: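 HEK293 cells stably expressing human KISS1R were plated 18 h at 37 °C, loaded with calcium dye for 1 h at 37 °C, then given compound by pin tool. Fluorescence (Ex/Em 480/540) was read kinetically for 3 min.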

Experiment [4] can be described thus: G protein-coupled receptor (GPCR) small molecule agonists, calcium flux assay: HEK293 wild type cell line counter screen (AID 1920065). The procedure, abridged:
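Cells were plated and cultured 18 h at 37 C/5% CO2, then loaded with calcium dye for 1 h at 37 C. Compounds in DMSO were pin-transferred in agonist mode, and fluorescence (Ex/Em 480/540) was read kinetically for 3 min at 1 s intervals.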

Experiment [5] is described as follows: p53 small molecule agonists, cell-based qHTS assay with rat liver microsomes (AID 1963578). The procedure, abridged: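 p53RE-bla cells, 4,000/well, pre-incubated 5 h, then given compounds plus rat liver microsomes (0.5 mg/mL final) and NADPH (0.5 mg/mL final). Incubation 16 h at 37 C; beta-lactamase reporter read by LiveBLAzer fluorescence after 2 h at room temperature.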

Experiment [6] is described as follows: p53 small molecule agonists, cell-based qHTS assay with human liver microsomes: qHTS cell viability counter screen (AID 1963579). Also: nearly all actives have a fitted effect of over 45% in size. Summed up: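 p53RE-bla cells, 4,000/well, dosed 5 hours after plating, with human liver microsomes (0.5 mg/mL final) plus NADPH (0.5 mg/mL final), 16 hours at 37 C. Viability read as CellTiter-Glo luminescence after 30 min at room temperature.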
(In qHTS, concentration-response curves come from the screen itself.)

Experiment [7] can be described thus: p53 small molecule agonists, cell-based qHTS assay with rat liver microsomes: qHTS cell viability counter screen (AID 1963580). Also: nearly all actives have a fitted effect of over 45% in size. Summed up: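 Viability is assessed in parallel with the p53 reporter read: HCT-116 p53RE-bla cells receive compounds plus rat microsomes and NADPH (0.5 mg/mL final apiece), incubate 16 h at 37 C, and then CellTiter-Glo luminescence is recorded.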

A short description of experiment [8]: p53 small molecule agonists, cell-based qHTS assay: qHTS cell viability counter screen (AID 1963581). Also: nearly all actives have a fitted effect of over 45% in size. Summed up: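 p53RE-bla HCT-116 cells were exposed to compounds for 16 h at 37 C; after the beta-lactamase FRET read in the same wells, CellTiter-Glo was added and luminescence (intracellular ATP) read after 30 min at room temperature.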
The nature of experiment [9]: p53 small molecule agonists, cell-based qHTS assay (AID 1963582; active = well fitted activation curve with a large enough effect in the signal ratio in the repeat runs, not every such curve was filed as active; the % refers to the signal ratio). The procedure, abridged: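 p53RE-bla beta-lactamase reporter cells rested 5 h at 37 C/5% CO2, then received compounds in DMSO by pin transfer and were incubated 16 h at 37 C. LiveBLAzer B/G FRET substrate was loaded for 2 h at room temperature before fluorescence reading.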
The target in experiment [10] is 5-hydroxytryptamine receptor 2A (Homo sapiens) (UniProt P28223). The experiment in a line: 5-hydroxytryptamine receptor 2A (HTR2A) small molecule antagonists, cell-based qHTS assay (AID 1963586). Also: nearly all actives have a fitted effect of over 45% in size. The procedure, abridged:
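Antagonist-mode intracellular calcium assay: DOI (4 nM) added after 5 min compound pre-incubation at room temperature to dye-loaded HTR2A-CHO cells. Fluorescence followed for 3 min, sampled every second.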

For experiment [11] the target is unchanged. Put plainly: 5-hydroxytryptamine receptor 2A (HTR2A) small molecule agonists, cell-based qHTS assay (AID 1963587). Also: nearly all actives have a fitted effect of over 30% in size. Summed up: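 CHO cells stably expressing human HTR2A, plated 18 h, loaded with calcium dye 1 h at 37 C. Agonist mode: compounds added and intracellular calcium fluorescence recorded kinetically for 2 min at 1 sec intervals.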
Experiment [12] has as its target Muscarinic acetylcholine receptor M1 (Homo sapiens) (UniProt P11229). Put plainly: Cholinergic receptor muscarinic 1 (CHRM1) small molecule antagonists, cell-based qHTS assay (AID 1963588). Also: nearly all actives have a fitted effect of over 40% in size. The procedure, abridged: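 CHRM1-CHO calcium-flux assay, antagonist mode. Cells were seeded 18 h, dye-loaded 1 h at 37 C and given compound for 5 min at RT, then acetylcholine was added at 50nM. FDSS fluorescence was read 3 min; 15 concentrations, three runs.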

The target is the same in experiment [13]. Put plainly: Cholinergic receptor muscarinic 1 (CHRM1) small molecule agonists, cell-based qHTS assay (AID 1963589). Also: nearly all actives have a fitted effect of over 35% in size. Summed up: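 CHO cells stably expressing human CHRM1, seeded 18 h at 37 C/5% CO2, dye-loaded 1 h at 37 C, then given compound in agonist mode; intracellular calcium fluorescence read kinetically at 1 s intervals. Fifteen concentrations, three independent runs.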

A short description of experiment [14]: cAMP Responsive Elements (CRE) small molecule agonists, cell-based qHTS assay (AID 1963590). Summed up:
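CRE-bla HEK 293T cells in DMEM with 10% dialyzed FBS, NEAA, pyruvate and 25 mM HEPES were plated 18 h at 37 C/5% CO2, then exposed to compounds in DMSO for 3 h before LiveBLAzer B/G FRET substrate addition.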

Experiment [15] in a line: cAMP Responsive Elements (CRE) small molecule antagonists, cell-based qHTS assay (AID 1963591; active = well fitted inhibition curve with a large enough effect in the signal ratio in the repeat runs, not every such curve was filed as active; the % refers to the signal ratio). Summed up: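 CRE-bla HEK293T cells were plated 18 h at 37 °C/5% CO2, pinned with compound in DMSO, then stimulated with NKH477 at 0.25 uM final for 3 h. LiveBLAzer B/G FRET substrate was added and plates incubated 2 h at room temperature.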
Experiment [16] deals with D(2) dopamine receptor (Homo sapiens) (UniProt P14416). Put plainly: Dopamine D2 receptor (DRD2) small molecule agonists, cell-based qHTS assay (AID 1963594). Also: nearly all actives have a fitted effect of over 35% in size. Summed up: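 HEK293 cells stably expressing human DRD2, pre-treated with PDE inhibitor Ro20-1724 (0.1 mM final) and compound 10 min at room temperature, then stimulated with NKH477 (200nM […]) for 30 min. cAMP read by HTRF (665/620 nm).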

The target of experiment [17] is Beta-2 adrenergic receptor (Homo sapiens) (UniProt P07550). The experiment in a line: Adrenergic beta2 receptor (ADRB2) small molecule antagonists, cell-based qHTS assay (AID 1963592). Also: nearly all actives have a fitted effect of over 50% in size. Also: potency is read from the fitted curve at half-maximal effect. The procedure, abridged: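 Cells (CHO, stable ADRB2 overexpression) incubated 18-20hr at 37C; compounds added from DMSO; agonist mix (1nM isoproterenol, 100uM IBMX, 25uM Ro-20-1724) added; 0.5hr RT; d2-cAMP and anti-cAMP-cryptate added; 1hr RT; 665/615 nm read.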

Experiment [18] deals with D(2) dopamine receptor (Homo sapiens) (UniProt P14416). The experiment in a line: Dopamine D2 receptor (DRD2) small molecule antagonists, cell-based qHTS assay (AID 1963595; active = well fitted inhibition curve with a large enough effect in the signal ratio in the repeat runs, with a control signal flat; the % refers to the signal ratio). The procedure, abridged:
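Human DRD2 antagonist qHTS measuring cAMP by HTRF. The cells are exposed to compound for 10 min, then to NKH477 (200 nM) and quinpirole (12 nM) for 30 min at RT, with Ro20-1724 (0.1 mM) present throughout.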

A short description of experiment [19]: p53 small molecule agonists, cell-based qHTS assay with human liver microsomes (AID 1963577). The procedure, abridged:
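p53RE-bla cells, 4,000/well, compound added after 5 h, with human liver microsomes 0.5 mg/mL and NADPH 0.5 mg/mL final; 16 h at 37 C, then LiveBLAzer 2 h RT, fluorescence.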

The target of experiment [20] is Beta-2 adrenergic receptor (Homo sapiens) (UniProt P07550). The experiment in a line: Adrenergic beta2 receptor (ADRB2) small molecule agonists, cell-based qHTS assay (AID 1963593).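 Also: CHO cells stably overexpressing human ADRB2.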 Summed up:
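CHO cells stably over-expressing ADRB2 were plated overnight at 37C, then dosed with compounds plus a stimulation mix containing 100uM IBMX and 25uM Ro-20-1724 for 0.5hr at room temperature. cAMP was measured by HTRF competition, 1hr.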

Sequence of Muscarinic acetylcholine receptor M1 (Homo sapiens) (P11229 whole entry, looked up): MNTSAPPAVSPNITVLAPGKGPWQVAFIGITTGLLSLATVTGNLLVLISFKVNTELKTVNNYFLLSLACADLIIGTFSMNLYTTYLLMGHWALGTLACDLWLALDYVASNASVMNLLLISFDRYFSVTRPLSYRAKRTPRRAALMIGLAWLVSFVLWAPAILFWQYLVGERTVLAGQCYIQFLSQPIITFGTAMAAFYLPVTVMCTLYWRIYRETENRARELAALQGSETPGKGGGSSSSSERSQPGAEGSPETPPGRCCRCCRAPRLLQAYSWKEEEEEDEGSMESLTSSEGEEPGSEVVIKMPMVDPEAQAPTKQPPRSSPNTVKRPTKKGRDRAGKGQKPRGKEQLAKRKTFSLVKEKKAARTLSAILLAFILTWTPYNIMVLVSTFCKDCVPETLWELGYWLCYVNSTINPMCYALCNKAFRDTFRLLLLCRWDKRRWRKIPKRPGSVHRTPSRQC
Sequence of Gonadotropin-releasing hormone receptor (Homo sapiens) (P30968 whole entry, looked up): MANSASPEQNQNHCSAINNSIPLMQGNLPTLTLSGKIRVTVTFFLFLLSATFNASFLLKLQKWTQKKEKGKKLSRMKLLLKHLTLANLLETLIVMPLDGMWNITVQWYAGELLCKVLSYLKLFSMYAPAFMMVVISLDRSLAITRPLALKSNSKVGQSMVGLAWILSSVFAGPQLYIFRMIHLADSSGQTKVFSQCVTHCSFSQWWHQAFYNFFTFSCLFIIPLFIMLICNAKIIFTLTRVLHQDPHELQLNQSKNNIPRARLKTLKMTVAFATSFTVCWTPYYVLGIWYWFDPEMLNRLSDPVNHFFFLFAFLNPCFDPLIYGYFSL
Sequence of Beta-2 adrenergic receptor (Homo sapiens) (P07550 whole entry, looked up): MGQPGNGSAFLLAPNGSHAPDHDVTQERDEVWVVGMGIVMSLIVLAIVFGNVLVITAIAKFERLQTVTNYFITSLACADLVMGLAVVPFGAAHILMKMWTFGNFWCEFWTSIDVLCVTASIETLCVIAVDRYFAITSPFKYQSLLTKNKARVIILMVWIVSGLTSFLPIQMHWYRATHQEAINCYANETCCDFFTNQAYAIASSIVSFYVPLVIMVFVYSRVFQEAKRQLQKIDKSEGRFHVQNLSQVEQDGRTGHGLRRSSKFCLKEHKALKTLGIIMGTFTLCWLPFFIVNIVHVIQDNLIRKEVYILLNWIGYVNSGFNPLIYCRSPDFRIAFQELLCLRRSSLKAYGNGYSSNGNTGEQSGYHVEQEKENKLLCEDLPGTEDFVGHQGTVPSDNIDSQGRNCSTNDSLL
Sequence of D(2) dopamine receptor (Homo sapiens) (P14416 whole entry, looked up): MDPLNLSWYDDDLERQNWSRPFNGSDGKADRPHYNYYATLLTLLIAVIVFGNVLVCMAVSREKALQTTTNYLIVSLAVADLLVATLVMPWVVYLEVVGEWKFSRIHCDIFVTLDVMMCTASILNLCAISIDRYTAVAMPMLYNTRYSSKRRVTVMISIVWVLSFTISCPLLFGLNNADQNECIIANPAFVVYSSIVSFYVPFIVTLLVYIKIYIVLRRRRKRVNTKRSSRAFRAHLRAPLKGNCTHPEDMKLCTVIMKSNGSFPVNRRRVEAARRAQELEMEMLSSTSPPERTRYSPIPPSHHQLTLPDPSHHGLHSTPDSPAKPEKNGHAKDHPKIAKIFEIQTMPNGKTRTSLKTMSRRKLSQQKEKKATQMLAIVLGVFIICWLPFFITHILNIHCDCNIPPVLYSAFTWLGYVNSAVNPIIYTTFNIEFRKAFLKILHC
Sequence of KiSS-1 receptor (Homo sapiens) (Q969F8 whole entry, looked up): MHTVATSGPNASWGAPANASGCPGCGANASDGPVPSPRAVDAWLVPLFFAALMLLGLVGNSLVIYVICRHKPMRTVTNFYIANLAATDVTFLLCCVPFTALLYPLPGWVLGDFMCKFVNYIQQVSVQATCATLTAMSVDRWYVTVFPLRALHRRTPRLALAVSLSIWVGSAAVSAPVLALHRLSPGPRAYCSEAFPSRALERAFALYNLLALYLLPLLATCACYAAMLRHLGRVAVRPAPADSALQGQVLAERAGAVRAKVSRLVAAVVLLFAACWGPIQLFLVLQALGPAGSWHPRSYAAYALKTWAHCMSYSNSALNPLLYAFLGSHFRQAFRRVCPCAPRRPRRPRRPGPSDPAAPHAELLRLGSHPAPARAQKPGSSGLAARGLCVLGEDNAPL
Sequence of 5-hydroxytryptamine receptor 2A (Homo sapiens) (P28223 whole entry, looked up): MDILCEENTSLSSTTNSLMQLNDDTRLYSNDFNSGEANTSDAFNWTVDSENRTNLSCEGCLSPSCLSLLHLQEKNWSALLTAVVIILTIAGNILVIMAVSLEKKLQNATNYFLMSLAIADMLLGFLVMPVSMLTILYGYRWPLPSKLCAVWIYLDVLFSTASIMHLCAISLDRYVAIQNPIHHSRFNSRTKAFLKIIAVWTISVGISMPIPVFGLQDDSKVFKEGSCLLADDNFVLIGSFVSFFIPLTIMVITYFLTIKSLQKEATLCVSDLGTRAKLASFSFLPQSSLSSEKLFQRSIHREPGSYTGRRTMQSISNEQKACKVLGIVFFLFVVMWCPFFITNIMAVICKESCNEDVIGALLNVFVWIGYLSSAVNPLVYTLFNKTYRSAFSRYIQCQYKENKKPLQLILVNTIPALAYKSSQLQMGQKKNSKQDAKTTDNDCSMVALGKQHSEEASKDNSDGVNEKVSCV

Take `CCc1c(C(=O)O)c(=O)cnn1-c1ccc(Cl)cc1`: the Potency entry in [1], in experiment [2], in experiment [3], in experiment [4], in experiment [5] and in [6] was “inactive” in each case. In addition, the Potency entry in experiment [7], in [8], in experiment [9], in experiment [10], in experiment [11] and in experiment [12] was “inactive” each time. Also, the Potency result in experiment [13], in experiment [14], in experiment [15] and in experiment [16] was “inactive” throughout.
Consider `CC(=O)S[C@H](C(=O)N[C@H]1Cc2ccccc2[C@H]2CCC[C@@H](C(=O)O)N2C1=O)C(C)C`, for which the Potency entry in experiment [1], in [2], in experiment [3], in experiment [4], in experiment [5] and in experiment [6] was “inactive” throughout. In addition, the Potency entry in experiment [7], in experiment [8], in experiment [9], in experiment [10], in experiment [11] and in experiment [12] was “inactive” throughout. In addition, the Potency entry in experiment [13], in experiment [14], in experiment [15], in [17], in experiment [16] and in experiment [18] was “inactive” in each case.
Regarding `Cc1cncc(C)c1`, the Potency entry in experiment [1], in experiment [2], in experiment [3], in [4], in experiment [19] and in experiment [5] was “inactive” throughout. Besides, the Potency entry in experiment [6], in experiment [7], in [9], in experiment [10], in experiment [11] and in experiment [12] was “inactive” each time. The Potency result in [13], in experiment [14], in [20], in experiment [16] and in experiment [18] was “inactive” throughout.
Consider `CNCCO`, for which the Potency entry in experiment [1], in experiment [2], in [3], in experiment [4], in experiment [19] and in experiment [5] was “inactive” in each case. For the same compound, the Potency entry in experiment [6], in [7], in experiment [8], in experiment [9], in experiment [10] and in [12] was “inactive” in each case. Also, the Potency entry in experiment [13], in experiment [14], in experiment [15], in experiment [17], in [20] and in experiment [16] was “inactive” throughout. The Potency result in experiment [18] was “inactive”.
Turning to `C=C[Si](OC(=C)C)(OC(=C)C)OC(=C)C`, the Potency result in [1], in experiment [2], in experiment [3], in experiment [4], in [19] and in [5] was “inactive” in each case. Moreover, the Potency entry in [6], in experiment [7], in experiment [9], in experiment [10], in experiment [12] and in experiment [13] was “inactive” throughout. For the same compound, the Potency entry in experiment [14], in experiment [15], in experiment [17], in experiment [16] and in experiment [18] was “inactive” throughout.
Take `CC(C)c1cccc(C(C)C)c1N`: the Potency result in experiment [1], in [2], in [3], in [4], in [19] and in [6] was “inactive” throughout. Further, the Potency result in experiment [7], in experiment [8], in [10], in experiment [11], in [12] and in experiment [13] was “inactive” each time. The Potency entry in experiment [14], in experiment [15], in [17], in [20], in experiment [16] and in experiment [18] was “inactive” in each case.
For the compound `CC(C)(C)NCC(O)COc1ccccc1OCC1CCCO1` (stereo not drawn), the Potency entry in [1], in experiment [2], in [3], in experiment [4], in experiment [19] and in [5] was “inactive” throughout. Moreover, the Potency result in experiment [6], in experiment [7], in [8], in [9], in [10] and in [12] was “inactive” throughout. The Potency result in experiment [13], in [14], in [15], in experiment [16] and in experiment [18] was “inactive” each time. For the same compound, the Potency in experiment [17] was 26.6 nM (active).
